Results published in publication PMC4336329 (PLoS ONE, 2015).
Hit rate of the full screen: of about 310,000 compounds, about 14,000 (4.5%) showed an effect of 50% or more. The effect is printed as a negative number. Many of the other results were omitted from the sample, so strong results are more common in it than they were. Where a SMILES comes first, the peptide text is derived from it. [ ]: non-standard residue; d: D form. The star is where a group is joined. ξ: configuration not given here. Cbz = O=C(OCc1ccccc1)*; ξV = CC(C)C(N)C(=O)O

Target: human ether-à-go-go-related gene (hERG) potassium channel (human, UniProt Q12809)
Sequence (Q12809 whole entry, looked up): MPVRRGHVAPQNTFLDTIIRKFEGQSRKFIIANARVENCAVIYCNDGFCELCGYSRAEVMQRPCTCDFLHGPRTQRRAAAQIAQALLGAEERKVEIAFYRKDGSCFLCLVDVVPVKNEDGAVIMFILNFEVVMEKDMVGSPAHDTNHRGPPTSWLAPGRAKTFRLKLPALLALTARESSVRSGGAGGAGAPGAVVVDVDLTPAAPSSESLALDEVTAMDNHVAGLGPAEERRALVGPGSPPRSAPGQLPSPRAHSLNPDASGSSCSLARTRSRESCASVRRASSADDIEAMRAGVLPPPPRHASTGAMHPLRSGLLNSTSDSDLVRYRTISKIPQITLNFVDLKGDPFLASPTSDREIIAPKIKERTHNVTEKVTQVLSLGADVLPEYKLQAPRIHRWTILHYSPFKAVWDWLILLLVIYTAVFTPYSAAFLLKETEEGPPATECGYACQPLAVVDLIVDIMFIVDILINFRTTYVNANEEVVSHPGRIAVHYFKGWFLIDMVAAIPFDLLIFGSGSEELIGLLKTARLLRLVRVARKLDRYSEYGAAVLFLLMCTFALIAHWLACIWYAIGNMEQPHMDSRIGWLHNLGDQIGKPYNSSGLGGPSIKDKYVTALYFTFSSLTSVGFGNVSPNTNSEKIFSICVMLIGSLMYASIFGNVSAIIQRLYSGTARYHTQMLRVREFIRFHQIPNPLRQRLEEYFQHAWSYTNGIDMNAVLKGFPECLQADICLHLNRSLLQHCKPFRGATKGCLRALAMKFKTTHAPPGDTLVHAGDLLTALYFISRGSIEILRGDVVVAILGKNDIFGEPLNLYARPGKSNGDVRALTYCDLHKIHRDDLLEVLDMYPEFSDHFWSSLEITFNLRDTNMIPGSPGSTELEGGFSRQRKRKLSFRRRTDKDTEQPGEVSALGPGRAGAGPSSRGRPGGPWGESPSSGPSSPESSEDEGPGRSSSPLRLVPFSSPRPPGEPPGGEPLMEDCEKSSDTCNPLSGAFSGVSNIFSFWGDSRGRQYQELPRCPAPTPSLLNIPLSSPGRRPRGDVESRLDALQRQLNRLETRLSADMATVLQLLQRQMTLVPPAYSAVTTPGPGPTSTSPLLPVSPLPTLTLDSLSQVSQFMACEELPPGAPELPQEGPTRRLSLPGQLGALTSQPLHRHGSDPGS
Assay: primary screen, population patch clamp on CHO cells stably expressing hERG; higher = less effect of the substance
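Further: peak tail current of the secondary pulse compared with the same well before compound.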

SMILES	hERG current change (%, negative = inhibition) at 10uM
Cc1cc(Cl)cc(Cl)c1OCCCCN(C)C.O=C(O)C(=O)O	-43.7%
CN(CC(=O)Nc1cccc2ccccc12)c1ccc(S(=O)(=O)N2CCOCC2)cn1	11.8%
CC(C)C(NC(=O)COc1ccc2ccccc2c1)C(=O)N/N=C/C=C/c1ccccc1 (stereo not drawn)	14.8%
COc1ccc(C2(C)NC(=O)N(CC(=O)Nc3ccc(S(=O)(=O)N4CCCC4)cc3)C2=O)cc1 (stereo not drawn)	-2.91%
O=C(c1ccc(N2CCN(C3CC(=O)N(Cc4cccs4)C3=O)CC2)cc1)c1cccnc1 (stereo not drawn)	-73.5%
Cc1cccc(NS(=O)(=O)c2ccc(C(=O)NCC(c3ccco3)N3CCCCC3)cc2)c1C (stereo not drawn)	-55.6%
C=CCNC(=S)N1CCC(Cc2ccccc2)CC1	-25.9%
CCCN(CC(=O)Nc1ccccc1C)C(=O)Cc1n[nH]c(=O)c2ccccc12	-10.2%
CS(=O)(=O)N(CC(=O)N1CCN(c2ccc(F)cc2)CC1)c1cccc(Cl)c1	-49.9%
CC(c1ccccc1)n1c(-c2ccccc2F)n[nH]c1=S (stereo not drawn)	-11.9%
O=C(O)c1ccccc1-c1ccccc1C(=O)Nc1ccccc1-c1ccccc1	19.8%
COc1ccc(Nc2cc(C(=O)NCCCN3CCOCC3)c3ccccc3n2)cc1	-26.5%
O=C(OCC(=O)N1CCN(C(=O)c2ccco2)CC1)c1ccccc1	10.4%
COc1cccc(C2(C)NC(=O)N(CC(=O)c3cc(C)n(C4CC4)c3C)C2=O)c1 (stereo not drawn)	-35.8%
COc1cccc(NC(=O)CN(C)C(=O)/C=C/c2cc(OC)ccc2OC)c1	-67.8%
O=[N+]([O-])c1ccc(C[n+]2cc(-c3ccccc3)n3c2CCCCC3)cc1.[Br-]	-35.3%
N#CCC(=O)N/N=C/c1ccccc1Cl	6.55%
CCOC(=O)C1(Cc2ccc(OC)cc2)CCN(C(=O)c2cncs2)CC1	-17.6%
O=C(CCn1c(=O)[nH]c2ccccc2c1=O)N1CCN(c2cccc(C(F)(F)F)c2)CC1	-43%

SMILES	hERG current change (%, negative = inhibition) at 10uM
Cc1ccc(-n2c(=O)[nH]c3c(oc4ccccc43)c2=O)cc1	-0.961%
CCCc1cc(-n2cnc3ccccc32)n2c(nc3ccccc32)c1C#N	-50.1%
Cn1c(C(=O)N2CCN(c3ccc(Cl)cc3)CC2)cc2c(=O)[nH]c3ccccc3c21	-114%
COc1ccc(C(=O)N2CCN(c3ccc(NC(=O)c4cccnc4)cc3)CC2)cc1	-53.7%
Cc1c(OC(=O)c2ccc([N+](=O)[O-])cc2)c2c(c[n+]1C)COC(C)(C)OC2.[I-]	9.15%
C/C(=N\N=C1\NC(=O)CC(C(=O)O)S1)c1ccc(F)cc1 (stereo not drawn)	0.193%
CC1(C)Cc2cccc(OCC(=O)NCc3cccs3)c2O1	-0.101%
Cc1cccc(NC(=O)/C(=C/c2cccc([N+](=O)[O-])c2)NC(=O)c2cccs2)c1	10.2%
Cc1ccccc1OCC(=O)Nc1cccc(S(=O)(=O)NC2=NCCCCC2)c1	-7.89%
CCOc1ccc(CN(C)C(=O)c2ccc(=O)[nH]c2)cc1	16.6%
Cc1ccc(C)c(NC(=O)c2ccc3c(=O)n4c(nc3c2)CCC4)c1	-25.9%
CN1CCN(CCCNC(=O)c2ccc(Cn3c(=S)[nH]c4ccc(Br)cc4c3=O)cc2)CC1	17.4%
COC(=O)CNC(=O)C(NC(=O)OCc1ccccc1)C(C)C (stereo not drawn) (Cbz-[ξV]-Gly-OMe)	16.1%
COc1ccc(CCNC(=O)c2c(N)n(CCN3CCOCC3)c3nc4ccccc4nc23)cc1OC	-8.6%
Cc1ccc(-c2noc(C3CCCN(C(=O)c4ccc(Cl)cc4)C3)n2)o1 (stereo not drawn)	-55.2%
COc1ccc(NS(=O)(=O)c2cccc(C(=O)NCc3ccccc3CN3CCCC3)c2)cc1	-64.4%
COc1ccc(-n2cnc3c(sc4nc(N5CCOCC5)c5c(c43)CCCC5)c2=O)cc1	21.3%
CCOc1ccc(/C=C2\SC(=S)N(NC(=O)c3ccncc3)C2=O)cc1OC	16.9%
Cc1ccc(CN2CCN(/N=C/c3ccc(Cl)c([N+](=O)[O-])c3)CC2)cc1	-4.43%

SMILES	hERG current change (%, negative = inhibition) at 10uM
COCCn1c(C)cc(C(=O)CSc2nnc(C3CC3)n2C2CC2)c1C	5.4%
CCN(CC)/C(N)=N/c1nc(C)cc(C)n1	7.16%
O=C(c1cc2ccccc2oc1=O)N1CCN(Cc2ccc3c(c2)OCO3)CC1	-53.7%
Cc1nc2ccccc2c(-c2ccccc2)c1C(=O)c1ccccc1	0.392%
N#Cc1ccccc1COC(=O)CCC(=O)c1cccs1	-4.58%
COC(=O)C1=C(N)Oc2c(oc(CO)cc2=O)C1c1ccc(F)cc1 (stereo not drawn)	-7.85%
COc1ccc(CN2CCN(CCCc3ccccc3)CC2)c(OC)c1	-76.6%
COc1ccccc1N1CCN(C(=O)c2ccc(-c3ccccc3)cc2)CC1	-5.25%
CCN1CCN(C(=S)c2ccc(-c3ccccc3)cc2)CC1	-15.4%
CC(=O)Nc1cccc(N(C(=O)C2COc3ccccc3O2)C(C(=O)NC2CCCCC2)c2cn(C)nc2C)c1 (stereo not drawn)	24.1%
COc1ccccc1N1CCN(C(=O)CSc2nnc3n2C(C)(C)Cc2ccccc2-3)CC1	-37.4%
Cc1cccc(N2CCN(C(=O)c3cc(S(=O)(=O)N4CCCC4)cn3C)CC2)c1C	-38%
CCC1CCC(N2CCN(c3cccc(OC)c3)CC2)CC1 (stereo not drawn)	-33.7%
Cc1ccc(C(=O)NC2CCN(CC(=O)Nc3cccc([N+](=O)[O-])c3)CC2)cc1	-71.4%
O=C(Nc1ccc(N2CCN(C(=O)c3ccco3)CC2)c(Cl)c1)c1cccnc1	-16.8%
Nc1ccc2c(c1)ncn2CCCn1cnc2cc(N)ccc21	-14.7%
O=c1c2ccccc2nc(SCc2ccc([N+](=O)[O-])cc2)n1CCCO	-57.9%
CNS(=O)(=O)c1ccc(OC)c(-c2nnc3c4ccccc4c(C)nn23)c1.Cl	7.8%
Cc1nn(-c2ccccc2)c(N2CCCC2)c1/C=N/NC(=O)c1ccccc1O	-2.88%
